The values that follow come from ChEMBL document CHEMBL2218924, “A broad activity screen in support of a chemogenomic map for kinase signalling research and drug discovery” (Biochem J, 2013).

In assay [1] the target is T1, Ephrin type-A receptor 3 (Homo sapiens) (UniProt P29320).
T1 sequence (whole entry): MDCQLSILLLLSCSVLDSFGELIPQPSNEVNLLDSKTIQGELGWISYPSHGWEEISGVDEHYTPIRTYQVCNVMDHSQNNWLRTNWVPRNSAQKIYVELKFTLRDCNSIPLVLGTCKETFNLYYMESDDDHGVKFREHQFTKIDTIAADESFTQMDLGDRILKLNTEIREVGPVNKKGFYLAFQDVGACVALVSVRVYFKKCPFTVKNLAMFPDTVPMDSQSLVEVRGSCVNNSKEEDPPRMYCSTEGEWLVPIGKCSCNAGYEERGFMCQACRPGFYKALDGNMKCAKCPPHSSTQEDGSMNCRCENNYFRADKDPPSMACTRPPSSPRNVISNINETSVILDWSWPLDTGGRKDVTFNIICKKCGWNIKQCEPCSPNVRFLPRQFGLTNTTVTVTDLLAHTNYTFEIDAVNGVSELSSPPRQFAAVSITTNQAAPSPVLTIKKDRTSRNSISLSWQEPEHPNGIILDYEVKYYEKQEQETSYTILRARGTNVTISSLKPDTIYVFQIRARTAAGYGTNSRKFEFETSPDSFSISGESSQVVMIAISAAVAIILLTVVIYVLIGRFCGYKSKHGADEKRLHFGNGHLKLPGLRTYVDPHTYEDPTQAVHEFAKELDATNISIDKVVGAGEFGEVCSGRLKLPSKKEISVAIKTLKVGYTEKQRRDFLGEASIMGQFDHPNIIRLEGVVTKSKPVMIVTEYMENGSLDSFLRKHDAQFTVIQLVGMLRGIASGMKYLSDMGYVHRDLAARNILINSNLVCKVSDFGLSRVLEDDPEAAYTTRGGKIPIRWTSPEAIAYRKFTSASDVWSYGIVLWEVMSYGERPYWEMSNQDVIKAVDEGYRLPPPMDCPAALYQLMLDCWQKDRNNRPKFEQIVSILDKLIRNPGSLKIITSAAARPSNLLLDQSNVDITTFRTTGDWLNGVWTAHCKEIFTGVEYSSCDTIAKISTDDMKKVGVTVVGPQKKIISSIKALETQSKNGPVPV
The note with it: at 10 µM.

The target of assay [2] is Ephrin type-A receptor 4 (Homo sapiens) (UniProt P54764). The following applies: at 1 µM.
Ephrin type-A receptor 4 (Homo sapiens), sequence (P54764 whole entry): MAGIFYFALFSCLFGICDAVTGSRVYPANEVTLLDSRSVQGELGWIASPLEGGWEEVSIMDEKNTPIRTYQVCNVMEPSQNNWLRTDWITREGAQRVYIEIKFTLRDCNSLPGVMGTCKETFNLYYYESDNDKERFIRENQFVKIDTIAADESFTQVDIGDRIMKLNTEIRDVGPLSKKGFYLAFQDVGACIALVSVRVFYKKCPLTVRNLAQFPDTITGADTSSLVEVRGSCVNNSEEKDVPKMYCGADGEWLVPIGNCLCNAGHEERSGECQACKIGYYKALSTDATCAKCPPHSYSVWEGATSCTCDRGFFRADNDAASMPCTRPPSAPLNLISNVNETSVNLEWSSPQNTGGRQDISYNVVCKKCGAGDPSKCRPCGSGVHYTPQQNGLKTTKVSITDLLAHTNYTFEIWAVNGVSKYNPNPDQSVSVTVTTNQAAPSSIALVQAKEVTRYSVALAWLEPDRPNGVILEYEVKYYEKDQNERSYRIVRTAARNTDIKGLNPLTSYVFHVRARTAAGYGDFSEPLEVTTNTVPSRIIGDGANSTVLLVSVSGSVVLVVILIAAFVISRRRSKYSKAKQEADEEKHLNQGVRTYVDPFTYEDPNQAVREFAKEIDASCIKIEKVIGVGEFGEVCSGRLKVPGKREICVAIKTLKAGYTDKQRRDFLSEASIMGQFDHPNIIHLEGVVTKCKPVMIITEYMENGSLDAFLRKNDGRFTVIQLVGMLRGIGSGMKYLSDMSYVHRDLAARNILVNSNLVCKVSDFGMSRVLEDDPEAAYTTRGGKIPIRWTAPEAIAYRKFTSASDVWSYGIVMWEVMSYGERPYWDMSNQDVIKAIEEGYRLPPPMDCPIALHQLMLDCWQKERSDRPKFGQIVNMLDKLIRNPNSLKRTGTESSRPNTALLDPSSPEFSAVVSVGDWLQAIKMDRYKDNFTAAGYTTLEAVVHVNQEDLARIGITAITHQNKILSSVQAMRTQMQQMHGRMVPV
Assay [3] has the same target. The note with it: at 10 µM.
The target in assay [4] is Ephrin type-A receptor 5 (Homo sapiens) (UniProt P54756). The note with it: at 1 µM.
Ephrin type-A receptor 5 (Homo sapiens), sequence (P54756 whole entry): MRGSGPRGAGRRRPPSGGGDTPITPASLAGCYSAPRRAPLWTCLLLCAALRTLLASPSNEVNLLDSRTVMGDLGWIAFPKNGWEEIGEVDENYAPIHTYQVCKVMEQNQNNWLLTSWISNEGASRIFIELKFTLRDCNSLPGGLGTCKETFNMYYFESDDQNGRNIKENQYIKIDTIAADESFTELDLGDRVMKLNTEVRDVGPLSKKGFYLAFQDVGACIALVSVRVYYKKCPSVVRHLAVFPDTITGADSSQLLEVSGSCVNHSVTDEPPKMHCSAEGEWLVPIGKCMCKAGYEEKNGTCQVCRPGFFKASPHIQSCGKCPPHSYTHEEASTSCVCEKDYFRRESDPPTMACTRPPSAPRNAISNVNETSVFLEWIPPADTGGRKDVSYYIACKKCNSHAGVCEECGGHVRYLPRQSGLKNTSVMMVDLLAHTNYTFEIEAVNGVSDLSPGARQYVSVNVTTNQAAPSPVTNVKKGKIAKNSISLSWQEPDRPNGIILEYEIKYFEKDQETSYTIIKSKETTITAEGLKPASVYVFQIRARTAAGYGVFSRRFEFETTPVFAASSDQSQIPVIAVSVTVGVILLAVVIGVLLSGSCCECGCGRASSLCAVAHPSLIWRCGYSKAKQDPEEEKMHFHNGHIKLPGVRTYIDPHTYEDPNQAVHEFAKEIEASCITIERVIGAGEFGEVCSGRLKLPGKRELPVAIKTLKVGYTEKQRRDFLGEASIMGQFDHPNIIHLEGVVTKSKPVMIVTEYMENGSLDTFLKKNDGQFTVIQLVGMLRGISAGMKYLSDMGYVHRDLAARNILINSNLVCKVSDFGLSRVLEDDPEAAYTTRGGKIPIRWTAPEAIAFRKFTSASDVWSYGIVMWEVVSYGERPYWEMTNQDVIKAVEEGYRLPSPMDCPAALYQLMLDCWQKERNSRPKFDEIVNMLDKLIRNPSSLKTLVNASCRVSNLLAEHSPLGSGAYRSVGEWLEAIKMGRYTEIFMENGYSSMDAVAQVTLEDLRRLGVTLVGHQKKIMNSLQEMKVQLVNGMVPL
For assay [5] the target is unchanged. The note with it: at 10 µM.
The target of assay [6] is Ephrin type-A receptor 7 (Homo sapiens) (UniProt Q15375). The following applies: at 1 µM.
Ephrin type-A receptor 7 (Homo sapiens), sequence (Q15375 28-998 limits assumed): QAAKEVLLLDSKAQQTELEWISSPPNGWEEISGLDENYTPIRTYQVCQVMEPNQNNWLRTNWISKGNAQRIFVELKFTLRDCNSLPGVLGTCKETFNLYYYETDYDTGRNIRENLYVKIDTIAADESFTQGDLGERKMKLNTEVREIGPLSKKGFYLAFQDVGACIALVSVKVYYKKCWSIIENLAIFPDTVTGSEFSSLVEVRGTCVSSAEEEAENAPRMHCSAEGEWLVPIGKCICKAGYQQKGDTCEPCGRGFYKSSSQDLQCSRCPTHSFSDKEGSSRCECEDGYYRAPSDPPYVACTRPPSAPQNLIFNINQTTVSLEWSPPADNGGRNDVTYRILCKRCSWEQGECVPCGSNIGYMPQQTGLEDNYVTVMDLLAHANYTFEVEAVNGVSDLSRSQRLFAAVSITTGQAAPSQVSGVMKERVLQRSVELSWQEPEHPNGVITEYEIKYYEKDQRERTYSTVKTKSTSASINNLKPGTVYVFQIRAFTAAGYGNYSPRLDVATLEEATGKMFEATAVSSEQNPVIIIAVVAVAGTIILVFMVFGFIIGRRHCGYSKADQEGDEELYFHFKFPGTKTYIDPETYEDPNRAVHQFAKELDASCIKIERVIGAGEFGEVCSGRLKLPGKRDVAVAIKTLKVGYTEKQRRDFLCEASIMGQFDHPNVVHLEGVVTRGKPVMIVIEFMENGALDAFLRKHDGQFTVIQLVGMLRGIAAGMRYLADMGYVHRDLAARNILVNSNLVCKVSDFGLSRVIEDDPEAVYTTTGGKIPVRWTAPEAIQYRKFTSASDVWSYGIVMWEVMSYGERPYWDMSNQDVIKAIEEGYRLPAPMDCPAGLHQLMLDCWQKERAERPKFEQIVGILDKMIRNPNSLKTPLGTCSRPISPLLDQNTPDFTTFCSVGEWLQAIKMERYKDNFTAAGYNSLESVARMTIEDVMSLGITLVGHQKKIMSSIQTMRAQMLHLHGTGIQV
Assay [7] has the same target. The following applies: at 10 µM.
For assay [8], the target named is T2, Ephrin type-A receptor 8 (Homo sapiens) (UniProt P29322).
T2 sequence (whole entry): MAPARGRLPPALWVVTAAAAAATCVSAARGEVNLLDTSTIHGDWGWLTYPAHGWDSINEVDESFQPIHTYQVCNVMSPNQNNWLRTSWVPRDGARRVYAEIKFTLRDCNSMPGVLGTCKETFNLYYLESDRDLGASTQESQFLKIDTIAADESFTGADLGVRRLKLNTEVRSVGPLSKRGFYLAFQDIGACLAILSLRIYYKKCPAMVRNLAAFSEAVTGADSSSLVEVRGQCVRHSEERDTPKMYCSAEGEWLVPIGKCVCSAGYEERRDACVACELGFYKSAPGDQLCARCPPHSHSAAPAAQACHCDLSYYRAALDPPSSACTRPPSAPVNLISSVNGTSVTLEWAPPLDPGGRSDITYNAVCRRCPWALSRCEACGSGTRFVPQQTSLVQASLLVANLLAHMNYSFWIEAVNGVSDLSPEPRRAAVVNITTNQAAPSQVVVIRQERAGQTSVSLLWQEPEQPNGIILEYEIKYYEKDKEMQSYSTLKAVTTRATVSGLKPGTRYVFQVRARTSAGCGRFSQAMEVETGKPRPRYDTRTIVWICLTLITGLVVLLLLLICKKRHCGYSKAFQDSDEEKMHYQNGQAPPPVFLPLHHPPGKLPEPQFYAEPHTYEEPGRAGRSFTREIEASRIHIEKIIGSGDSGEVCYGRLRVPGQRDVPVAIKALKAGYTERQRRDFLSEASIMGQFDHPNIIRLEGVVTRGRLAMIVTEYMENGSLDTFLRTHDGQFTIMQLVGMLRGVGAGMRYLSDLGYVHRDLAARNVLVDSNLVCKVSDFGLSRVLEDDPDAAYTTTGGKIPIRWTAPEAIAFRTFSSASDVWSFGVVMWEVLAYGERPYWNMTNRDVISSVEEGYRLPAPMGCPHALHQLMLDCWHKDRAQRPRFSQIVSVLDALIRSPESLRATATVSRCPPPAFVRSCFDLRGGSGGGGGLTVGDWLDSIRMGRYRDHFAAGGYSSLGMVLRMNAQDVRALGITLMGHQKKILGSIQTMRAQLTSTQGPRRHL
The note with it: at 1 µM.

Assay [9] addresses T2, Ephrin type-A receptor 8 (Homo sapiens). The note with it: at 10 µM.
Assay [10] has as its target T3, Ephrin type-B receptor 1 (Homo sapiens) (UniProt P54762).
T3 sequence (whole entry): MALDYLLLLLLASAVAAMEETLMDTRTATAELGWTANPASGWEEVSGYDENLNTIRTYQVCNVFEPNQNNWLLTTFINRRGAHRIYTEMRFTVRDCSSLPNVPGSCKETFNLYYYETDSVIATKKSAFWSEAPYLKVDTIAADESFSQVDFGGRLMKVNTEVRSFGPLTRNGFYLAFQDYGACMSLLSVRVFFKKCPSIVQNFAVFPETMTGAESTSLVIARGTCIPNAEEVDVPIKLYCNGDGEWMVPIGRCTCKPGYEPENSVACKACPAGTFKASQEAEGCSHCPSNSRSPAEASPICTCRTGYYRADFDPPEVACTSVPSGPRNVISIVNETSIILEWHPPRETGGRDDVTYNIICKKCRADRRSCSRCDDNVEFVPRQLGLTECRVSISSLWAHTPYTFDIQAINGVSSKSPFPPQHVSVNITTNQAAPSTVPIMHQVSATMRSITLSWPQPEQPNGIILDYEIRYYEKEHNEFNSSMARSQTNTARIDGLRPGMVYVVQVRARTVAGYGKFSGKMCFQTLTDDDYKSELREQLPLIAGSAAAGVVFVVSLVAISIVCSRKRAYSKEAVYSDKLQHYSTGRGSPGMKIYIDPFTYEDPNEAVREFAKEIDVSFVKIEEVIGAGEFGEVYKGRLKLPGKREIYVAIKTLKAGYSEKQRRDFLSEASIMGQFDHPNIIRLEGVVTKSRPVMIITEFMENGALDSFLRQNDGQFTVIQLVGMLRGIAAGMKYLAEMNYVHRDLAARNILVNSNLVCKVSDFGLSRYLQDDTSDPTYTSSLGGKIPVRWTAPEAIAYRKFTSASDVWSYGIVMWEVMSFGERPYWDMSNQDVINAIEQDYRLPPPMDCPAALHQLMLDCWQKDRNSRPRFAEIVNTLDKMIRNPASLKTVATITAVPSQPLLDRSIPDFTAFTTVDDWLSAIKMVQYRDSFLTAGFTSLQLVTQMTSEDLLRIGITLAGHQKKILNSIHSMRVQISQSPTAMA
The note with it: at 1 µM.

Turning to `O=c1[nH]c2ccccc2n1C1CCN(Cc2ccc(-c3nc4cc5[nH]cnc5cc4nc3-c3ccccc3)cc2)CC1`, the residual activity in assay [1] was determined as 76%; in [2] it was 112%; in assay [3] it was 81%; in [4], 114%; in [5], 99%; in assay [6], 97%. The residual activity in [7] amounted to 93%; in assay [8], 108%; in assay [9] it was 104%; in [10], 93%.
